Laboratory results as given in the supplement of paper PMC10338343.
± gives the standard deviation. In all, about 6,200 sequences were measured (“pre-steady-state target cleavage rate”: median about 0.29, highest 2% from about 2 on). The sample as a whole holds a higher share of the highest values than the screen did.

System: MIWI (PIWIL1) piRISC loaded with piRNA #1 (30 nt)
Test: pre-steady-state target cleavage rate (min^-1); MIWI and MILI are mouse PIWI proteins and EfPiwi is from a freshwater sponge; tags in brackets are library labels; higher = faster piRNA-guided slicing of the target
Settings: guide: piRNA #1 5'p-UGAGGUAGUAGGUUGUAUAGUAUCCAGAGG; auxiliary factor: 500 nM mouse GTSF1
Description: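 Cleave-'n-Seq: a library of target RNAs (target site embedded in constant flanks, ACAGCATTCCGCGTTAGTGATATCCG... 5' flank; DNA-blocked outside the site) at 0.1 nM was incubated with 1 nM active mouse MILI or MIWI piRISC (synthetic 5'-monophosphorylated piRNA guide) with or without 500 nM mouse GTSF1 at 33 °C for 1 min to 16 h. Uncleaved targets were sequenced and normalised to non-target controls, and the pooled three trials were fitted to a burst-and-steady-state model to give the pre-steady-state cleavage rate (min^-1; k3 is constrained to at most 1e-4). Sequence is the target site only; target names encode pairing extent (gX:gY) and contiguous / 1-mismatch / 2-mismatch / bulge geometry. Fits with R² ≤ 0 are excluded.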

Sequence	pre-steady-state target cleavage rate
GGUCUGGUUACAAUACAACCUACUACCUCA	1.59 ± 0.12
GGUCUGGAAACUAUACAACCUACUACCACA	0.461 ± 0.05
GGAGUGGUUACUAUACAACCUAGUACCUCA	0.371 ± 0.05
CCUCAGGAUACUAAACAACCUACUACCUCA	2.07 ± 0.12
CCUCUGGAUACUAUCCAACCUACUACCUCA	2.1 ± 0.14
GGAGACGAUACUAUACAACCUACUACCGUCA	0.443 ± 0.065
CCUCUGGAUACUAUGCAACCUACUACCUCA	2.09 ± 0.13
GGAGUAGAUACUAUACAACCUACUACCUCA	1.55 ± 0.074
CCUCUGGAUACUAUUCAACCUACAACCUCA	1.62 ± 0.13
GGUCAGGAUACUAUACAACCUACUAGCUCA	0.255 ± 0.033
CCUCUGGUUACAAUACAACCUACUACCUCA	2.15 ± 0.13
CCUCUGGAUACUAUCAACCUACUACCUCA	1.82 ± 0.12
GGUCAGGAUACUUUACAACCUACUACCUCA	1.54 ± 0.085
CCUCUGGAUACUAUACAACCUACUUCCUCA	0.668 ± 0.053
GGAGACCUAACUAUACAACCUAGUUCCUCA	0.0155 ± 0.0059
GGUCUGGAUACAAUACAACCUAGUACCUCA	0.562 ± 0.054
GGUCACCAUACUAUACAACCUACUACCUCA	1.77 ± 0.11
GGUCAUGGAUACUAUACAACCUACUACCUCA	1.85 ± 0.11
CCCUGGAUACUAUACAACCUACUACCUCA	2.52 ± 0.18
GCUCUGCAUACAAUACAACCUACUACCUCA	1.82 ± 0.13
CCUCGUGGAUACUAUACAACCUACUACCUCA	2.17 ± 0.16
CCUGUGGUUACUAUACAACCUACUACCUCA	1.17 ± 0.058
GGAGAGGAUACUAUAGCAACCUACUACCUCA	0.61 ± 0.07
GGAGACCUAACUAUACAACCUUCUACCACA	0.194 ± 0.026
GCUCUCGAUACUAUACAACCUACUACCUGA	1.07 ± 0.11
GCUCUGGGAUACUAUACAACCUACUACCUCA	1.89 ± 0.096

Sequence	pre-steady-state target cleavage rate
GCUCACGAUACUAUACAACCUACUACCUCA	1.83 ± 0.092
GGAGUGGAUACUAUACAACGUACUAGCUCA	0.0857 ± 0.017
GCUCUGCUUACUAUACAACCUACUACCUCA	1.96 ± 0.12
CCUCUGGAUACUAUACAACCUAACUACCUCA	0.0333 ± 0.0068
GGUCUGGAUUCUAUAGAACCUACUACCUCA	0.979 ± 0.064
GGACUUGGAUACUAUACAACCUACUACCUCA	1.78 ± 0.11
GGAGAGGAAACUAUACAACGUACUACCUCA	0.27 ± 0.037
GGACUGGAUGCUAUACAACCUACUACCUCA	1.82 ± 0.15
CCUCUGGAUAGUAUACAACGUACUACCUCA	0.0367 ± 0.011
GGAGACCUAUCUUUUCAACCUACUACCUCA	0.0982 ± 0.032
GGAGUGGAUACUAUACAACCUACUAACCUCA	0.901 ± 0.053
CCUCUGGAUACUAUUCAACCUACUAGCUCA	1.37 ± 0.12
CCUCUGGUUACUAAACAACCUACUACCUCA	2.34 ± 0.16
GCACUGGAAACUAUACAACCUACUACCUCA	1.82 ± 0.089
GGUCUAGGAUACUAUACAACCUACUACCUCA	1.83 ± 0.1
GGUCAGGAUACUAAACAACCUACUACCUCA	1.74 ± 0.096
GGAGUGGAUUCAAUACAACCUACUACCUCA	1.02 ± 0.071
GGAGUCGAUACUAUACAACCUACUACCUCA	1.47 ± 0.091
GGUCUGGUUACUAUACAACCUACUACCACA	0.747 ± 0.068
GCUCUGGAUACUUAUACAACCUACUACCUCA	1.53 ± 0.084
GGAGAGGAUACUUUAGAACCUACUACCUCA	0.919 ± 0.051
GCUCUUGGAUACUAUACAACCUACUACCUCA	2.1 ± 0.1
CCUCUGGAUACUAUACAACCUCACUACCUCA	0.0086 ± 0.0033
ACUCUGGAUACUAUACAACCUACUACCUCA	2.19 ± 0.13
GGACAGGAUACUAAACAACCUACUACCUCA	1.64 ± 0.11
CCUCUGGAUACUAUACAUGGUACUACCUCA	0.0547 ± 0.0094

Sequence	pre-steady-state target cleavage rate
GCUCUGGAUACUAUACAACCUACUACCUA	1.37 ± 0.1
CCUCUGCAUACUAUACAACCUACUACCUCA	2.01 ± 0.12
GGAGACCUUACUAUACAACCUACUUCCUCA	0.399 ± 0.035
GGUCAGGAUUCUAUACAACCUACUACCUCA	1.77 ± 0.12
GCUCUGAGAUACUAUACAACCUACUACCUCA	2.07 ± 0.12
CAUCUGGAUACUAUACAACCUACUACCUCA	1.37 ± 0.066
GCUCUGGAUACUAUCCAACCUACUACCUCA	2.05 ± 0.14
GGAGUGGAUACUAUCAACCUACUACCUCA	1.58 ± 0.11
CCUCUGCAUACAAUACAACCUACUACCUCA	2.02 ± 0.12
CCUCUCGGAUACUAUACAACCUACUACCUCA	2.06 ± 0.15
GGACUAGAUACUAUACAACCUACUACCUCA	1.77 ± 0.1
GGAGUGAGAUACUAUACAACCUACUACCUCA	1.77 ± 0.094
GGACUGCGAUACUAUACAACCUACUACCUCA	1.79 ± 0.13
GGAGACCUAACAAUACAACCUACUACCUGA	0.00542 ± 0.0049
GCUCUGGAUACUAUCAACCUACUACCUCA	1.78 ± 0.12
GCGCUGGAUACUAUACAACCUACUACCUCA	1.85 ± 0.1
GGAGACCAUUCUAUACAACCUACAACCUCA	0.667 ± 0.075
GCUCCUGGAUACUAUACAACCUACUACCUCA	2.13 ± 0.11
CCUCAGGAUACAAUACAACCUACUACCUCA	2.01 ± 0.12
GGAGAGGAUACUAUACAACCUACUGACCUCA	0.576 ± 0.034
GGAGUGGUUACAAUACAACCUACUACCUCA	1.2 ± 0.079
GCACUGGAUACUAUACAUCCUACUACCUCA	1.88 ± 0.096
GGACUGGAUACUAUACAACGUUCUACCUCA	0.107 ± 0.014
GCUCAGGAUACAAUACAACCUACUACCUCA	1.9 ± 0.12
GGUCUGGCAUACUAUACAACCUACUACCUCA	1.86 ± 0.12
